# Test results: publication PMC7862700, “An all-to-all approach to the identification of sequence-specific readers for epigenetic DNA modifications on cytosine”
# Assays:
# Test in all cases: DAPPL (digital affinity profiling via proximity ligation, sequencing); 10 mM Tris-HCl pH 7.5, 50 mM NaCl, 1 mM DTT, 4% glycerol, room temperature, 30 min; GST-TFs on glutathione beads, 16-mer random dsDNA library, 0.1% formaldehyde crosslink after washing; high values mean tight binding
# [1] = biological target: T1, FLI1 (Homo sapiens, UniProt Q01543 1-452); details: protein: recombinant; tags: N-terminal GST; dsDNA, one strand shown
# T1 sequence: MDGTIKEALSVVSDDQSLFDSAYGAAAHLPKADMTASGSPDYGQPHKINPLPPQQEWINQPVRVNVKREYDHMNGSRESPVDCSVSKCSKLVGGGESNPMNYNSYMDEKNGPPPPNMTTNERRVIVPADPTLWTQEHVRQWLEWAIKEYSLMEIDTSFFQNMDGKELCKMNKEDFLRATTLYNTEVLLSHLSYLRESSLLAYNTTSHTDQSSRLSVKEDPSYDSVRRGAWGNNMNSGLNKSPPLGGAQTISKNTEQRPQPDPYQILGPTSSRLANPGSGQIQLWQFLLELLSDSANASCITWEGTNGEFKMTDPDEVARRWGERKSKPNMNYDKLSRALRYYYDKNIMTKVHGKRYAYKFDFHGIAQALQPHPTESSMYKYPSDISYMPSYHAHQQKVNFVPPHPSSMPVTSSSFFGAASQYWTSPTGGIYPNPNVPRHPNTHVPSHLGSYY
# Method in brief: (§1)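 GST fusions of human transcription factors were expressed in yeast and captured with glutathione beads. Once given DNA barcodes and pooled alongside a tag-only sample, they were incubated for 30 min at room temperature with 200 nmole of a random double-stranded 16-mer DNA library in Tris/NaCl/DTT/glycerol buffer, then washed, crosslinked (0.1% formaldehyde), proximity-ligated, PCR-amplified and sequenced on an Illumina NextSeq500. The binding signal of each hexamer is its read frequency for a factor divided by its frequency for the tag-only sample.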
# [2] = biological target: T2, ELK1 (Homo sapiens, UniProt P19419 1-428); details: protein: recombinant; tags: N-terminal GST; dsDNA, one strand shown
# T2 sequence: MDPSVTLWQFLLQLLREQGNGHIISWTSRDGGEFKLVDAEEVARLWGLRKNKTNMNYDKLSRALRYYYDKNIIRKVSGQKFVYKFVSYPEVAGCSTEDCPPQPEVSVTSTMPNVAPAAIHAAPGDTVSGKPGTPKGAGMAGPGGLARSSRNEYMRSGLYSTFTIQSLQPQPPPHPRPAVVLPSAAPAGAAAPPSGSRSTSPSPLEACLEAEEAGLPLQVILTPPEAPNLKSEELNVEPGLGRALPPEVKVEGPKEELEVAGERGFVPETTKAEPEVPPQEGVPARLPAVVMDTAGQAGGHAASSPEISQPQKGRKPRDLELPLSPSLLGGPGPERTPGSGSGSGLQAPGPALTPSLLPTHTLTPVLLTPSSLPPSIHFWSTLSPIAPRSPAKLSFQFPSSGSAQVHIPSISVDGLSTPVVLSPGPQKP
# Method in brief: as §1
# [3] = biological target: T3, GABPA (Homo sapiens, UniProt Q06546 1-454); details: protein: recombinant; tags: N-terminal GST; dsDNA, one strand shown
# T3 sequence: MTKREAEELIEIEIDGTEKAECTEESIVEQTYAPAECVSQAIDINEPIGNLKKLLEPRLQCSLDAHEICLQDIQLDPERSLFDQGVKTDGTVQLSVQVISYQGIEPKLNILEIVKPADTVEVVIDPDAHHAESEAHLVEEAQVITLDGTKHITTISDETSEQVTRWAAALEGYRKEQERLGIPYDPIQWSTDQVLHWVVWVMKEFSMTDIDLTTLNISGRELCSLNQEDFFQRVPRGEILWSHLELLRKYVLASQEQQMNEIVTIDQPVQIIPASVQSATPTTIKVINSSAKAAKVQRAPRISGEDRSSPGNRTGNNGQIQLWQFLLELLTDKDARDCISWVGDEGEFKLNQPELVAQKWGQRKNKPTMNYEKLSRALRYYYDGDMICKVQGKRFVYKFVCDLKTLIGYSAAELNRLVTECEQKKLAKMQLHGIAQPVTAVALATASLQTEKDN
# Method in brief: as §1
# [4] = biological target: T4, ERG (Homo sapiens, UniProt P11308 1-479); details: protein: recombinant; tags: N-terminal GST; dsDNA, one strand shown
# T4 sequence: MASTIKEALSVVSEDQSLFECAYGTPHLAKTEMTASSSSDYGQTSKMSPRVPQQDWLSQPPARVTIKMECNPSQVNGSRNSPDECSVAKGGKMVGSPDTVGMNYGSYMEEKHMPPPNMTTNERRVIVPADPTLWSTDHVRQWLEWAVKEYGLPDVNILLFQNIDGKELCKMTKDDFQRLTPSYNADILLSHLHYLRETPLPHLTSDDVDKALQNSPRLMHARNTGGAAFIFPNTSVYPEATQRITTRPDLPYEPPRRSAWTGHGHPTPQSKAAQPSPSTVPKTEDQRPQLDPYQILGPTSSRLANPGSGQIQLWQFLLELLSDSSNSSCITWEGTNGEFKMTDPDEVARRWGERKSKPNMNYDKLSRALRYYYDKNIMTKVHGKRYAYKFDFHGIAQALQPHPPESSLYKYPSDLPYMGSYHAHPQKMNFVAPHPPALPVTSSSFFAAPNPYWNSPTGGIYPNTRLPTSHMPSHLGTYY
# Method in brief: as §1
# [5] = biological target: ELF1 (Homo sapiens, UniProt P32519 1-619); details: protein: recombinant; tags: N-terminal GST; dsDNA, one strand shown
# Sequence of ELF1 (P32519 whole entry): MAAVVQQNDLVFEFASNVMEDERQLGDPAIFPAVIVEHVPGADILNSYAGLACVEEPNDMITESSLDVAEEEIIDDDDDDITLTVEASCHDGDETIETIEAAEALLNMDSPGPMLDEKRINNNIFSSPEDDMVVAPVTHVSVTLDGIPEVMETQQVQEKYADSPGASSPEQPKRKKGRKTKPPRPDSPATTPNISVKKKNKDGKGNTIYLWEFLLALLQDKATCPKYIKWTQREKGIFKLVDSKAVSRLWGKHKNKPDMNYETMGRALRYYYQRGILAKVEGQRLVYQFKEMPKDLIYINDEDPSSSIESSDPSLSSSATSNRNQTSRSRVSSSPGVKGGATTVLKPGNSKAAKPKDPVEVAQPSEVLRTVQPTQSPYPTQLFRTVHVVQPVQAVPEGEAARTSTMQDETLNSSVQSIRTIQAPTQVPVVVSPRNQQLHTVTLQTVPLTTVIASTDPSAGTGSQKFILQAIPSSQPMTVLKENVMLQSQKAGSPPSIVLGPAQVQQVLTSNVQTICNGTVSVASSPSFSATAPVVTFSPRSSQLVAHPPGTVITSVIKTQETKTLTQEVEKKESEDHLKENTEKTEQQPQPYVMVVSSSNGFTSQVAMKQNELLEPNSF
# Method in brief: as §1
# [6] = biological target: T5, EHF (Homo sapiens, UniProt Q9NZC4 1-300); details: protein: recombinant; tags: N-terminal GST; dsDNA, one strand shown
# T5 sequence: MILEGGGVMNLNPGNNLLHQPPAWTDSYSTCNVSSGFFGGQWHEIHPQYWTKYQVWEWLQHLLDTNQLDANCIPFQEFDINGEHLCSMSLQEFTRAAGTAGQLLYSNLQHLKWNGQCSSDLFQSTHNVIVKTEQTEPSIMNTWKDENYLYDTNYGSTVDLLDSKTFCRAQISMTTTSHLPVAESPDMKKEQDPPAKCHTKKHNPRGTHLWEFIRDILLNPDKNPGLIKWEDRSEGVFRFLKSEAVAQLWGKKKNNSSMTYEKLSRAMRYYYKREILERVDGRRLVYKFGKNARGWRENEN
# Method in brief: as §1
# [7] = biological target: SPI1 (Homo sapiens, UniProt P17947 1-270); details: protein: recombinant; tags: N-terminal GST; dsDNA, one strand shown
# Method in brief: as §1
# [8] = biological target: SPIB (Homo sapiens, UniProt Q01892 1-262); details: protein: recombinant; tags: N-terminal GST; dsDNA, one strand shown
# Sequence of SPIB (Q01892 whole entry): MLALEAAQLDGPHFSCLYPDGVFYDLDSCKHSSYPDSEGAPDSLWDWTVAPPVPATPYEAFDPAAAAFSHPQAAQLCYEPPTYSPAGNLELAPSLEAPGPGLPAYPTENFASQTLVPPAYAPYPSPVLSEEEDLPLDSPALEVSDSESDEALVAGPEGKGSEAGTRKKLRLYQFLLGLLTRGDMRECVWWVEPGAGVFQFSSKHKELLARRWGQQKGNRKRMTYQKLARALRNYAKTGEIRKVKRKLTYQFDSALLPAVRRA
# Method in brief: as §1
# [9] = biological target: T6, ELK3 (Homo sapiens, UniProt P41970 1-407); details: protein: recombinant; tags: N-terminal GST; dsDNA, one strand shown
# T6 sequence: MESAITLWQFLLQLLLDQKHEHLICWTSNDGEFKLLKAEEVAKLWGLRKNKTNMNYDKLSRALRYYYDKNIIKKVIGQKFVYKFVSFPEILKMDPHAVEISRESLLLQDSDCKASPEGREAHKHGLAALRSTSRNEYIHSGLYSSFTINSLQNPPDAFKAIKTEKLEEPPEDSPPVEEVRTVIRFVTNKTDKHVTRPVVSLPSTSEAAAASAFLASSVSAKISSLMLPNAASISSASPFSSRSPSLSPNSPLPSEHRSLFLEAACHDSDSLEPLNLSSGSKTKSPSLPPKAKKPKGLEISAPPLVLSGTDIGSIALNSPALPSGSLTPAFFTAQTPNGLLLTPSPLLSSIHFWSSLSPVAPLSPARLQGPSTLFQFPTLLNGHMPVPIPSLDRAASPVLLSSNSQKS
# Method in brief: as §1
# [10] = biological target: T7, FEV (Homo sapiens, UniProt Q99581 1-238); details: protein: recombinant; tags: N-terminal GST; dsDNA, one strand shown
# T7 sequence: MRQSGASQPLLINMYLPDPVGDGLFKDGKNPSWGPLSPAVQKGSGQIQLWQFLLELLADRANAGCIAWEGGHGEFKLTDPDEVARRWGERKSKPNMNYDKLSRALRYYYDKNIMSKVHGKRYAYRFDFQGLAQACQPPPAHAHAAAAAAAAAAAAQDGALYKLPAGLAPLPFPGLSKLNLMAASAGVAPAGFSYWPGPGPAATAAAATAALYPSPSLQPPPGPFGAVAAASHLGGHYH
# Method in brief: as §1
# [11] = biological target: ETV5 (Homo sapiens, UniProt P41161 1-510); details: protein: recombinant; tags: N-terminal GST; dsDNA, one strand shown
# Sequence of ETV5 (P41161 whole entry): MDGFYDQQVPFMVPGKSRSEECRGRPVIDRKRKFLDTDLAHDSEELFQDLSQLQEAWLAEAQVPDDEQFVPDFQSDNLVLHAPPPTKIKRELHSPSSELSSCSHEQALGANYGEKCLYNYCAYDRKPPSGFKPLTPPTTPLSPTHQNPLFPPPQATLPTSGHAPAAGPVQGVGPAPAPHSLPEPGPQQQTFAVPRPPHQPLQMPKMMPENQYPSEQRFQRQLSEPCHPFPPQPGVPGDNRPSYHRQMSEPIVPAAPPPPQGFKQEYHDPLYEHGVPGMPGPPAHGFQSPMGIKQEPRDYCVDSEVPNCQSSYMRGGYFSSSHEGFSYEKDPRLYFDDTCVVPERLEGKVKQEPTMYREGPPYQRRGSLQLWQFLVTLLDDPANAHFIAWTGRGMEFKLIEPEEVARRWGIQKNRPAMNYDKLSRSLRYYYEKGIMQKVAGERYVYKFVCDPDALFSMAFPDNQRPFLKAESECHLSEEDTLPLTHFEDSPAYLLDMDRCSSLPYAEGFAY
# Method in brief: as §1
# [12] = biological target: HSF1 (Homo sapiens, UniProt Q00613 1-529); details: protein: recombinant; tags: N-terminal GST; chain copies: 3; dsDNA, one strand shown
# Sequence of HSF1 (Q00613 whole entry): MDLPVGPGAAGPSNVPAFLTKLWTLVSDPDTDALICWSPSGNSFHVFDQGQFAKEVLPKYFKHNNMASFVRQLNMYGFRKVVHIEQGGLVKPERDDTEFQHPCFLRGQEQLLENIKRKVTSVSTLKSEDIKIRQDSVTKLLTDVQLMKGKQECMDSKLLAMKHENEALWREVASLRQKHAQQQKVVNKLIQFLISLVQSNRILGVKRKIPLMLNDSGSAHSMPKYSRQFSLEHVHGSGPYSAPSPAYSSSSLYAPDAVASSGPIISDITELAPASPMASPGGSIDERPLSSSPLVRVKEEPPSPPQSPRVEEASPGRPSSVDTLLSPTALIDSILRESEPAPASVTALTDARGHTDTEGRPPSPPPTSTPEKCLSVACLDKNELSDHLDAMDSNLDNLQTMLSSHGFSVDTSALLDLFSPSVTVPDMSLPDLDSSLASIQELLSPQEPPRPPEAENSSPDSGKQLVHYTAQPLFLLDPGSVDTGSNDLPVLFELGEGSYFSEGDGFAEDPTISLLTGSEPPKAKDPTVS
# Method in brief: as §1
# [13] = biological target: T8, SPIC (Homo sapiens, UniProt Q8N5J4 1-248); details: protein: recombinant; tags: N-terminal GST; dsDNA, one strand shown
# T8 sequence: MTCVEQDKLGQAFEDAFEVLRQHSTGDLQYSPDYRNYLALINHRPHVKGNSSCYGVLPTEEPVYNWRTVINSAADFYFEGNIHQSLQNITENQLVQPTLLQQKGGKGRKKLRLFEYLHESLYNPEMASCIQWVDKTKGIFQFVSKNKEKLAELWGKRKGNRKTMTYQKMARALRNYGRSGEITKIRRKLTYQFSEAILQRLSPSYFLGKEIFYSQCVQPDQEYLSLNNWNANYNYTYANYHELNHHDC
# Method in brief: as §1
# [14] = biological target: ELF4 (Homo sapiens, UniProt Q99607 1-663); details: protein: recombinant; tags: N-terminal GST; dsDNA, one strand shown
# Sequence of ELF4 (Q99607 whole entry): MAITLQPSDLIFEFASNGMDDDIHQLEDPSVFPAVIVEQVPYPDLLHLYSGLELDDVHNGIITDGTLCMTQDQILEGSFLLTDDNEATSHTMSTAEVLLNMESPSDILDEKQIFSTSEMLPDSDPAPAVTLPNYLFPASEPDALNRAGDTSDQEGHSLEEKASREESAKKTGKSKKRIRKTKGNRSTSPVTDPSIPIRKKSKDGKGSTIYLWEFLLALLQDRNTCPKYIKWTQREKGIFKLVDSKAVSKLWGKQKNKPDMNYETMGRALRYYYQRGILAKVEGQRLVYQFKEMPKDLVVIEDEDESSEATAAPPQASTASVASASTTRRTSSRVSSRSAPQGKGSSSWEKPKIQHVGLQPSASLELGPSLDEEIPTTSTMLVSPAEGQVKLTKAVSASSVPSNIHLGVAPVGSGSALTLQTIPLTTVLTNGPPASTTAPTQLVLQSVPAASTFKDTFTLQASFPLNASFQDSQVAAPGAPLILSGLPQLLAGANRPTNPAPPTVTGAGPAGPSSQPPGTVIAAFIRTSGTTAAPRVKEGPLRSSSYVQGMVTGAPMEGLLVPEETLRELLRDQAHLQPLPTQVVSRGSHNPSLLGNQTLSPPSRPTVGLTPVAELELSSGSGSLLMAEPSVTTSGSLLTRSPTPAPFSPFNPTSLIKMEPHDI
# Method in brief: as §1
# [15] = biological target: T9, ELK4 (Homo sapiens, UniProt P28324-2 1-405); details: protein: recombinant; tags: N-terminal GST; dsDNA, one strand shown
# T9 sequence: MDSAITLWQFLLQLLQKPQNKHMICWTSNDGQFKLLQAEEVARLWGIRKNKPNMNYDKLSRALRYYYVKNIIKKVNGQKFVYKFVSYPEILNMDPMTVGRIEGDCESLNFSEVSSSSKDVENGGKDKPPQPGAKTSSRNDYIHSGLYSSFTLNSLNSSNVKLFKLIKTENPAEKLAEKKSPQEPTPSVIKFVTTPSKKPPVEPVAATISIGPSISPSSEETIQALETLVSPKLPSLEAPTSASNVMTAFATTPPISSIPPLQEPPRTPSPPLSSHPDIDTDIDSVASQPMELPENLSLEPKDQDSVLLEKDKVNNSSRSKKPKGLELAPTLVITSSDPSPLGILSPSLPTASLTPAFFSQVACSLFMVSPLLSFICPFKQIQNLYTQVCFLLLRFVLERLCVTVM
# Method in brief: as §1
# [16] = biological target: T10, ETV2 (Homo sapiens, UniProt O00321 1-342); details: protein: recombinant; tags: N-terminal GST; dsDNA, one strand shown
# T10 sequence: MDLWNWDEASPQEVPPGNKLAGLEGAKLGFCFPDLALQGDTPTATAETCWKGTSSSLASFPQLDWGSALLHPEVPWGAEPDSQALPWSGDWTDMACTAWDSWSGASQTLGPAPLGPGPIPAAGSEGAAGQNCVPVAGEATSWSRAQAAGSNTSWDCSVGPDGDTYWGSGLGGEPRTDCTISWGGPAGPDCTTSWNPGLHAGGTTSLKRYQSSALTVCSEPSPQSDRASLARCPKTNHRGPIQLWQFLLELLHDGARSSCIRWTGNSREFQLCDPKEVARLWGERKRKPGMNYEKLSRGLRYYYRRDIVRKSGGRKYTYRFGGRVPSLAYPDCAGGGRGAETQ
# Method in brief: as §1
# [17] = biological target: T11, ELF3 (Homo sapiens, UniProt P78545 1-371); details: protein: recombinant; tags: N-terminal GST; dsDNA, one strand shown
# T11 sequence: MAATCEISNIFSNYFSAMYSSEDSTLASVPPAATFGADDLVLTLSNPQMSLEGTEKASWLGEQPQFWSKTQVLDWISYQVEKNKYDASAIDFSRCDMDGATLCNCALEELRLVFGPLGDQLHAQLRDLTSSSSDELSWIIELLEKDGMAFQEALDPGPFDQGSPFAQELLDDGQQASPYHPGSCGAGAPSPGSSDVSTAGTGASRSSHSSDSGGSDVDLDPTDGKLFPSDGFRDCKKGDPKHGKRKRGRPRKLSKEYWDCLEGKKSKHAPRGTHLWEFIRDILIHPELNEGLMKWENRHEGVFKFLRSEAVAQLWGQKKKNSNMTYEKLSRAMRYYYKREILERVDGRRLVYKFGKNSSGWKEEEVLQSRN
# Method in brief: as §1
# [18] = biological target: CRX (Homo sapiens, UniProt O43186 1-299); details: protein: recombinant; tags: N-terminal GST; dsDNA, one strand shown
# Sequence of CRX (O43186 whole entry): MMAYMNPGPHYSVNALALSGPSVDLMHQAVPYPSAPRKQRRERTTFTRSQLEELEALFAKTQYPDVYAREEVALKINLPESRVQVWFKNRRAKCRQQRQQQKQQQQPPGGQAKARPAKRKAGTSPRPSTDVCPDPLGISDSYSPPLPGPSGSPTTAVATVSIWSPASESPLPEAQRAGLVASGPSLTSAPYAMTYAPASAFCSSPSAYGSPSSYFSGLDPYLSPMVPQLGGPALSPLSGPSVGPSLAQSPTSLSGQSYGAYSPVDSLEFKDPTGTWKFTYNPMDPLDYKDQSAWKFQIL
# Method in brief: as §1
# [19] = biological target: ETV1 (Homo sapiens, UniProt P50549 1-477); details: protein: recombinant; tags: N-terminal GST; dsDNA, one strand shown
# Sequence of ETV1 (P50549 whole entry): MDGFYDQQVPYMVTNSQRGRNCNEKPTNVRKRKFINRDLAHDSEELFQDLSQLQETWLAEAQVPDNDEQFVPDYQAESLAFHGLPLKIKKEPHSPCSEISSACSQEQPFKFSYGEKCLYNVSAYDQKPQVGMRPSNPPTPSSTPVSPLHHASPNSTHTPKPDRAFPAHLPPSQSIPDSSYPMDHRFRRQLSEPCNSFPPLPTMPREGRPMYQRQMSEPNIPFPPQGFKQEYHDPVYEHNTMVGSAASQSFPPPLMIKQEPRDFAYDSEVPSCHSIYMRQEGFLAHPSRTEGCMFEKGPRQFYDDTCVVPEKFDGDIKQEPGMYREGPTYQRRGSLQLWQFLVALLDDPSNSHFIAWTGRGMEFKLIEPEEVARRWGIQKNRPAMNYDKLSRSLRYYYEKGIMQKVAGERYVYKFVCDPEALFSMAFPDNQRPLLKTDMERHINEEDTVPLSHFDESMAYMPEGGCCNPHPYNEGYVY
# Method in brief: as §1
sequence,measurement,setting,value
CTAGAT,binding signal,[1],"1.13 fold enrichment (6-mer frequency, TF over GST control)"
same,binding signal,[2],"1.18 fold enrichment (6-mer frequency, TF over GST control)"
same,binding signal,[3],"1.23 fold enrichment (6-mer frequency, TF over GST control)"
same,binding signal,[4],"1.12 fold enrichment (6-mer frequency, TF over GST control)"
same,binding signal,[5],"1.15 fold enrichment (6-mer frequency, TF over GST control)"
same,binding signal,[6],"1.17 fold enrichment (6-mer frequency, TF over GST control)"
same,binding signal,[7],"1.2 fold enrichment (6-mer frequency, TF over GST control)"
same,binding signal,[8],"1.17 fold enrichment (6-mer frequency, TF over GST control)"
same,binding signal,[9],"1.16 fold enrichment (6-mer frequency, TF over GST control)"
same,binding signal,[10],"1.13 fold enrichment (6-mer frequency, TF over GST control)"
same,binding signal,[11],"1.19 fold enrichment (6-mer frequency, TF over GST control)"
same,binding signal,[12],"2.7 fold enrichment (6-mer frequency, TF over GST control)"
same,binding signal,[13],"1.16 fold enrichment (6-mer frequency, TF over GST control)"
same,binding signal,[14],"1.16 fold enrichment (6-mer frequency, TF over GST control)"
same,binding signal,[15],"1.17 fold enrichment (6-mer frequency, TF over GST control)"
same,binding signal,[16],"1.17 fold enrichment (6-mer frequency, TF over GST control)"
same,binding signal,[17],"1.15 fold enrichment (6-mer frequency, TF over GST control)"
same,binding signal,[18],"1.83 fold enrichment (6-mer frequency, TF over GST control)"
same,binding signal,[19],"1.17 fold enrichment (6-mer frequency, TF over GST control)"
